Values joined by “and” are separate entries in the source; they are usually repeats but may differ in a detail not shown here. Equal values may be shown once. Some compounds were tested as several samples or in several runs, with calls that do not always agree. Active and inactive are the calls of the source. How the source made its calls: active means hit-call score of the fitted dose curve at least 0.9, where 1 is the maximum; inactive means score below 0.9.

Common to all, as to settings: mRNA level, 48 h; actives raise or lower the signal
Read-out in assay [1]: Heat shock 70 kDa protein 1 (HSPA1A), gene 3303
Put plainly: LTEA_HepaRG_HSPA1A: Life Technologies and Expression Analysis (LTEA) Assay for Heat shock 70 kDa protein 1 (HSPA1A) using HepaRG (AID 2283502). In short, it runs like this: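 HSPA1A induction in human HepaRG liver cells is measured after 48 h of chemical treatment (100 uM maximum, 0.5% DMSO vehicle). Expression comes from qRT-PCR normalized to endogenous controls.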

Read-out in assay [2]: Hypoxia-inducible factor 1-alpha (Homo sapiens) (UniProt Q16665)
Put plainly: LTEA_HepaRG_HIF1A: Life Technologies and Expression Analysis (LTEA) Assay for Hypoxia-inducible factor 1 (HIF1A) Trancription factor using HepaRG (AID 2283503).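 Further: HIF1A transcript by TaqMan qRT-PCR normalized to ACTB GAPDH and POLR2A.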 In short, it runs like this:
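HepaRG, 48 h exposure, 8-pt half-log series from 100 uM, 0.5% DMSO vehicle, duplicates. Readout: HIF1A transcript by qRT-PCR (Fluidigm array), housekeeping-normalised. Bidirectional curve fit vs DMSO baseline.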

Read-out in assay [3]: 3-Hydroxy-3-Methylglutaryl-CoA Synthase 2 (HMGCS2), HMGCS2 (gene 3158)
Nature of the assay: LTEA_HepaRG_HMGCS2: Life Technologies and Expression Analysis (LTEA) Assay for 3-Hydroxy-3-Methylglutaryl-CoA Synthase 2 (HMGCS2) using HepaRG (AID 2283504). In short, it runs like this:
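This steatosis marker was read as HMGCS2 mRNA change in HepaRG cells treated 48 h with up to 100 uM chemical. Normalisation used housekeeping genes; activity in either direction was fitted relative to 0.5% DMSO vehicle.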

Read-out in assay [4]: HGF (gene 3082)
Nature of the assay: LTEA_HepaRG_HGF: Life Technologies and Expression Analysis (LTEA) Assay for Hepatocyte Growth Facto (HGF) using HepaRG (AID 2283505). A digest of the protocol:
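Using HepaRG monolayers kept in 0.5% DMSO, chemicals were tested in duplicate over eight half-log concentrations from 100 uM for 48 h. Endpoint: HGF mRNA change relative to DMSO, normalized to ACTB/GAPDH/POLR2A.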

Read-out in assay [5]: Insulin Like Growth Factor 1 (IGF1), IGF1 (gene 3479)
Put plainly: LTEA_HepaRG_IGF1: Life Technologies and Expression Analysis (LTEA) Assay for Insulin Like Growth Factor 1 (IGF1) using HepaRG (AID 2283506). In short, it runs like this: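 Using human HepaRG liver cells, IGF1 transcript induction or suppression is measured 48 h after dosing across eight concentrations capped at 100 uM. Values derive from bidirectional concentration-response fitting with DMSO as baseline.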

Read-out in assay [6]: Intercellular Adhesion Molecule 1 (ICAM1), ICAM1 (gene 3383)
Nature of the assay: LTEA_HepaRG_ICAM1: Life Technologies and Expression Analysis (LTEA) Assay for Intercellular Adhesion Molecule 1 (ICAM1) using HepaRG (AID 2283507). In short, it runs like this:
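Using the human liver line HepaRG, compounds are tested in duplicate over 48 h at concentrations up to 100 uM. Expression is determined by TaqMan qRT-PCR, normalized to endogenous controls, and analysed relative to 0.5% DMSO vehicle.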

Read-out in assay [7]: Insulin-like growth factor-binding protein 1 (IGFBP1), IGFBP1 (gene 3484)
Nature of the assay: LTEA_HepaRG_IGFBP1: Life Technologies and Expression Analysis (LTEA) Assay for Insulin-like growth factor-binding protein 1 (IGFBP1) using HepaRG (AID 2283508). In short, it runs like this:
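HepaRG, 48 h, 8 conc. (max 100 uM, half-log), duplicates, 0.5% DMSO. Readout: TaqMan qRT-PCR, ACTB/GAPDH/POLR2A normalisation. Fit: bidirectional vs DMSO.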

Read-out in assay [8]: Interleukin 6 (IL6), IL6 (gene 3569)
Nature of the assay: LTEA_HepaRG_IL6: Life Technologies and Expression Analysis (LTEA) Assay for Interleukin 6 (IL6) using HepaRG (AID 2283509). In short, it runs like this:
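HepaRG, ~100,000 cells/well, 48 h pre-culture; serum-free induction medium; cmpd 8-pt half-log from 100 uM, 0.5% DMSO, duplicate, 48 h. Lysis in RLT, TaqMan qRT-PCR; gain or loss vs DMSO.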

Read-out in assay [9]: Interleukin 6 Receptor (IL6R), IL6R (gene 3570)
Nature of the assay: LTEA_HepaRG_IL6R: Life Technologies and Expression Analysis (LTEA) Assay for Interleukin 6 Receptor (IL6R) using HepaRG (AID 2283510).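 On AC50: differentiated human HepaRG liver cells in serum-free induction medium; TaqMan qRT-PCR signal normalized to ACTB GAPDH and POLR2A housekeeping genes.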 In short, it runs like this:
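Concentration-response in human liver HepaRG cells: eight concentrations from 100 uM downward by half-logs, 48 h exposure, 0.5% DMSO vehicle. IL6R mRNA change measured by qRT-PCR and fitted in both directions relative to vehicle.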

Read-out in assay [10]: Potassium channel subfamily K member 1 (KCNK1), KCNK1 (gene 3775)
Put plainly: LTEA_HepaRG_KCNK1: Life Technologies and Expression Analysis (LTEA) Assay for Potassium channel subfamily K member 1 (KCNK1) using HepaRG (AID 2283511). A digest of the protocol:
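Gain or loss of KCNK1 mRNA is the read-out, quantified by qRT-PCR against three housekeeping genes after 48 h chemical treatment of human HepaRG liver cells. Concentrations ran from 100 uM downward in half-log steps, vehicle 0.5% DMSO.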

Read-out in assay [11]: Keratin 19 (KRT19), KRT19 (gene 3880)
Nature of the assay: LTEA_HepaRG_KRT19: Life Technologies and Expression Analysis (LTEA) Assay for Keratin 19 (KRT19) using HepaRG (AID 2283512). In short, it runs like this:
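Readout is qRT-PCR of KRT19 mRNA, normalized to ACTB, GAPDH and POLR2A, from HepaRG cells treated 48 h with eight-point half-log dilutions topping at 100 uM. Activity in either direction is scored relative to 0.5% DMSO vehicle.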

Read-out in assay [12]: JUN Transcription Factor, JUN (gene 3725)
Put plainly: LTEA_HepaRG_JUN: Life Technologies and Expression Analysis (LTEA) Assay for JUN Transcription Factor using HepaRG (AID 2283513). A digest of the protocol:
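Human HepaRG liver cells receive test chemicals in 0.5% DMSO for 48 h across an eight-point range topping at 100 uM. Expression changes in JUN are scored in both directions against the DMSO vehicle.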

Read-out in assay [13]: Lipase C (LIPC), LIPC (gene 3990)
Put plainly: LTEA_HepaRG_LIPC: Life Technologies and Expression Analysis (LTEA) Assay for Lipase C (LIPC) using HepaRG (AID 2283514). A digest of the protocol:
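Read-out is LIPC transcript level by TaqMan qRT-PCR, normalized to three housekeeping genes, after 48 h chemical treatment of human HepaRG liver cells. Curves span eight concentrations topping at 100 uM; activity in either direction scored relative to 0.5% DMSO.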

Read-out in assay [14]: Lipoprotein lipase (LPL), LPL (gene 4023)
Put plainly: LTEA_HepaRG_LPL: Life Technologies and Expression Analysis (LTEA) Assay for Lipoprotein lipase (LPL) using HepaRG (AID 2283515). In short, it runs like this:
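Read-out is LPL transcript level by qRT-PCR, normalized to three housekeeping genes and fitted bidirectionally against the DMSO control. Human HepaRG cells received chemicals for 48 h at up to 100 uM.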

Read-out in assay [15]: MicroRNA 122 (MIR122), gene 406906
Nature of the assay: LTEA_HepaRG_MIR122: Life Technologies and Expression Analysis (LTEA) Assay for MicroRNA 122 (MIR122) using HepaRG (AID 2283516). Further: the transcript read is the microRNA miR-122. In short, it runs like this:
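HepaRG, 48 h exposure, 8-pt half-log from 100 uM, 0.5% DMSO; TaqMan qRT-PCR; bidirectional fit vs DMSO.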

Read-out in assay [16]: matrix metalloproteinase-10 (MMP10), MMP10 (gene 4319)
Put plainly: LTEA_HepaRG_MMP10: Life Technologies and Expression Analysis (LTEA) Assay for matrix metalloproteinase-10 (MMP10) using HepaRG (AID 2283517). In short, it runs like this: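 Gain or loss of MMP10 mRNA is fitted relative to the 0.5% DMSO vehicle. The human hepatic line HepaRG receives a 48-hour serum-free exposure, in duplicate, with a maximum concentration of 100 uM.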

Read-out in assay [17]: MYC, MYC (gene 4609)
Nature of the assay: LTEA_HepaRG_MYC: Life Technologies and Expression Analysis (LTEA) Assay for MYC using HepaRG (AID 2283518). In short, it runs like this: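 Expression changes were scored by TaqMan qRT-PCR with ACTB, GAPDH and POLR2A normalization. Cultures in serum-free induction medium received duplicate 8-point concentration series, highest 100 uM, for 48 h; DMSO (0.5%) served as baseline.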

Read-out in assay [18]: matrix metalloproteinase-3 (MMP3), MMP3 (gene 4314)
Put plainly: LTEA_HepaRG_MMP3: Life Technologies and Expression Analysis (LTEA) Assay for matrix metalloproteinase-3 (MMP3) using HepaRG (AID 2283519). In short, it runs like this: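 HepaRG, human; 48 h dosing, 8 conc. (max 100 uM, half-log), duplicate, 0.5% DMSO. Readout: MMP3 transcript by Fluidigm TaqMan qRT-PCR, ACTB/GAPDH/POLR2A-normalised. Gain or loss fitted vs DMSO.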

Read-out in assay [19]: Paternally Expressed 10 (PEG10), PEG10 (gene 23089)
Put plainly: LTEA_HepaRG_PEG10: Life Technologies and Expression Analysis (LTEA) Assay for Paternally Expressed 10 (PEG10) using HepaRG (AID 2283520).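 On AC50: differentiated HepaRG human liver cells in serum-free induction medium with 0.5% DMSO; PEG10 transcript by qRT-PCR normalised to ACTB GAPDH and POLR2A.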 In short, it runs like this:
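Chemicals tested on HepaRG cells for 48 h, highest concentration 100 uM. PEG10 expression assessed by qRT-PCR relative to DMSO control.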

Read-out in assay [20]: Glutathione S-transferase M3 (GSTM3), GSTM3 (gene 2947)
Nature of the assay: LTEA_HepaRG_GSTM3: Life Technologies and Expression Analysis (LTEA) Assay for Glutathione S-transferase M3 (GSTM3) using HepaRG (AID 2283501). In short, it runs like this:
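Expression of GSTM3 is determined by qRT-PCR in human liver HepaRG cells treated 48 h with an 8-point half-log range from 100 uM in 0.5% DMSO.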

Hypoxia-inducible factor 1-alpha (Homo sapiens), sequence (Q16665 whole entry, looked up): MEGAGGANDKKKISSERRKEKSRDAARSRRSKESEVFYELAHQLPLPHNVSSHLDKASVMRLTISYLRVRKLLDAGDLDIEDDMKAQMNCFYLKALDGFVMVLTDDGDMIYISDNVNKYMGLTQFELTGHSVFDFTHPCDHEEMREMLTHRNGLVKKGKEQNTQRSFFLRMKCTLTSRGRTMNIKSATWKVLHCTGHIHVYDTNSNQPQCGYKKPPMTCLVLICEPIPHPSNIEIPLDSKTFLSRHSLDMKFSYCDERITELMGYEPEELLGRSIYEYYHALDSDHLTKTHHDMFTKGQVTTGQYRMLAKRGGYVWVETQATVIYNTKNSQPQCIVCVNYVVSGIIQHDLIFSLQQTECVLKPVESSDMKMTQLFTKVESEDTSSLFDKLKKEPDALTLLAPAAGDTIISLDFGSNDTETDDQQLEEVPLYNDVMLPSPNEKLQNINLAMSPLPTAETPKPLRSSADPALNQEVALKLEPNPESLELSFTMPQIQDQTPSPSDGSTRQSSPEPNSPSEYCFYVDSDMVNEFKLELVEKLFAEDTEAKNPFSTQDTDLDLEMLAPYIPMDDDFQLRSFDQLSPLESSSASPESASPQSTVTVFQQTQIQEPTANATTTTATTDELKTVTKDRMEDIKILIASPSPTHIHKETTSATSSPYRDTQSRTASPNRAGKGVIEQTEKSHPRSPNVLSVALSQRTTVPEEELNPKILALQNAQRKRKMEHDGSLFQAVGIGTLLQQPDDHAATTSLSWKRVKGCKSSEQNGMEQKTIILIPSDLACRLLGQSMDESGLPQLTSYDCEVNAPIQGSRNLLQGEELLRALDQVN

Consider `CCCN(CCC)c1c([N+](=O)[O-])cc(S(N)(=O)=O)cc1[N+](=O)[O-]`, for which the AC50 was 70.7 µM (active) and 75.6 µM (active) and 50 µM (active) in assay [1]; 94.2 µM (active) and 84.5 µM (active) in [2]; 54.1 µM (active) and 73.4 µM (active) in [3]; 93.4 µM (active) in assay [5]; 94.8 µM (active) and 85.4 µM (active) in assay [6]; 92.9 µM (active) and 36.6 µM (active) and 78.9 µM (active) in [7]. The AC50 in assay [8] was 93.1 µM (active) and 85.4 µM (active) and 91 µM (active); in [9], 68.4 µM (active) and 70 µM (active); in [10], 93.5 µM (active); in assay [11], 93.8 µM (active) and 72.5 µM (active); in assay [12] it was 94.2 µM (active) and 79.3 µM (active) and 74.8 µM (active); in assay [14], 50 µM (active). The AC50 in assay [15] is 95.7 µM (active); in [16], 74.1 µM (active); in assay [17] it was 86.2 µM (active); in assay [18] it was 83.6 µM (active); in [19], 96.3 µM (active) and 41 µM (active) and 7.55 µM (active). The result in assay [2], in assay [3], in [4], in assay [5], in [6] and in assay [9] was inactive. Also, the molecule was classed as inactive in assay [10], in assay [11], in assay [13], in assay [14], in assay [15] and in assay [16]. Further, the molecule was called inactive in [17] and in [18].
In the case of `CCOP(=S)(OCC)SCn1c(=O)oc2cc(Cl)ccc21`, the outcome in assay [20], in assay [1], in [2], in assay [3], in [4] and in assay [6] was inactive. Also, the result in assay [7], in assay [8], in assay [9], in assay [10], in assay [12] and in [13] was inactive. For the same molecule, the result in assay [15], in assay [16], in assay [17], in [18] and in assay [19] was inactive.
Regarding `COC(=O)N(OC)c1ccccc1COc1ccn(-c2ccc(Cl)cc2)n1`, the AC50 was 80.3 µM (active) in [20]; 12 µM (active) in assay [1]; 50 µM (active) in [2]; 75.3 µM (active) in assay [3]; 68.1 µM (active) in [5]; 81.2 µM (active) in assay [6]. Besides, the AC50 is 64.3 µM (active) in [7]; 83.9 µM (active) in [8]; 86.2 µM (active) in assay [10]; 23.3 µM (active) in assay [11]; 50 µM (active) in assay [13]; 76.1 µM (active) in assay [15]. Moreover, the figures for the AC50 in assay [16], in assay [18] and in assay [19] were 78.1 µM (active), 26.5 µM (active) and 17 µM (active), respectively. The molecule was called inactive in [4], in assay [9], in assay [12], in assay [14] and in assay [17].

The AC50 is the concentration giving half of the maximal activity seen.

The values above are taken from PubChem BioAssay (EPA / NIEHS).
